# Source: ChEMBL document CHEMBL1201862, “PubChem BioAssay data set” (2004)
# About 1,200 (0.34%) of roughly 350,000 compounds were called active. Inconclusive results (about 3%) are left out. The calls are words filed in the database; no cut-off is given here. This excerpt belongs to a sample that is enriched for actives.
# Molecular target: DNA repair nuclease/redox regulator APEX1 (Homo sapiens) (UniProt P27695)
# Assay: qHTS Assay for Inhibitors of the Human Apurinic/apyrimidinic Endonuclease 1 (APE1).
# Format: functional
# DNA repair nuclease/redox regulator APEX1 (Homo sapiens), sequence (P27695 whole entry): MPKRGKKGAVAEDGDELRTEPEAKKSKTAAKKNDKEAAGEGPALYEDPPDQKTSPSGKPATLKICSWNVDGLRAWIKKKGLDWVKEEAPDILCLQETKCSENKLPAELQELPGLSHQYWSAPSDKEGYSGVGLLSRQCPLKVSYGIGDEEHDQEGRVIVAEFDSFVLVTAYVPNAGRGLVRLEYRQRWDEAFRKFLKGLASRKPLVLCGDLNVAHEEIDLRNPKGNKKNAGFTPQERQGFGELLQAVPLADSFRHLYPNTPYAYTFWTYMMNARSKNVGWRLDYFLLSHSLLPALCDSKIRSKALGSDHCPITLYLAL
row,Structure (SMILES),Potency
1,CC(=O)OCC(NC(=O)C(Cc1c[nH]c2ccccc12)NC(=O)OC(C)(C)C)C1OC(n2cc(C)c(=O)[nH]c2=O)C(OC(C)=O)C1OC(C)=O (stereo not drawn),inactive
2,O=C(Cn1c(=S)[nH]c2ccccc2c1=O)N1CCN(c2ccc(F)cc2)CC1,794 µM (active)
3,O=C(O)c1cc(-c2ccc(F)cc2F)ccc1O,inactive
